The record followed here is PubChem BioAssay (NCATS).

Assay [1] is described as follows: Primary qHTS for small molecule stabilizers of the endoplasmic reticulum resident proteome: Secreted ER Calcium Modulated Protein (SERCaMP) assay (AID 1508630). Note: potency is the fitted concentration of half-maximal effect. The gist of the method: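 The SH-SY5Y reporter protocol was run at 3 concentrations up to 38.3 uM (primary) or 11 concentrations (follow-up): 16 h compound, 100 nM thapsigargin for 4 h, then extracellular luciferase luminescence.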
(In general: qHTS replaces the single test concentration by a dilution series.)

Assay [2] can be described thus: Counterscreen qHTS for small molecule stabilizers of the endoplasmic reticulum resident proteome: GLuc-NoTag assay (AID 1508627). Note: series mostly up to about 76 µM. The gist of the method: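 Secreted GLuc lacking the SERCaMP modification is measured in SH-SY5Y cells exposed to compound for 19 h and then to thapsigargin (100 nM, 4 h) to deplete ER calcium; hits retested at 11 concentrations, up to 76.6 uM.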
In general terms: The purpose of a counterscreen is to sort out artefacts and off-target activity.

The target of the next assay is Papain (Carica papaya) (UniProt P00784). The assay is described as follows: Primary qHTS assay for inhibitors of the protease papain (AID 1645873).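 Note: papain turnover of Z-FR-AMC read as the AMC fluorescence gain over 10 min; series mostly up to about 50 µM.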
Papain (Carica papaya), sequence (P00784 whole entry, looked up): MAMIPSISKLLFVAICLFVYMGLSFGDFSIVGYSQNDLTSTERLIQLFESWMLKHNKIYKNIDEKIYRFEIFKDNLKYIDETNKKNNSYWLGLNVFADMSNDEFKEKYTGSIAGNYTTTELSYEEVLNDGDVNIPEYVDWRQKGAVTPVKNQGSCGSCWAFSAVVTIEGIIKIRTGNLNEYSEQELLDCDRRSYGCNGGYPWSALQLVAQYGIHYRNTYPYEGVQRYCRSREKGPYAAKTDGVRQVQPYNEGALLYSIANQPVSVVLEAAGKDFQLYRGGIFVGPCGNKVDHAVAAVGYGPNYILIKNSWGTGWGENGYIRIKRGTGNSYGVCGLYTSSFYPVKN

Records with an inconclusive call do not appear. A call without a number means that no potency is given here. A number with no mark means an inactive call. Activity calls are given as the source filed them. Calls come from the whole dose curve; as a rule, active = well fitted inhibition curve with a large enough effect; inconclusive = small, poorly fitted or top-dose-only effect; inactive = no such curve, though single readings can be large or run the other way.

For `Cc1c(C(=O)c2cccc3ccccc23)c2cccc3c2n1[C@H](CN1CCOCC1)CO3`, in assay [1], the activity change, negative = inhibition was -12% [at 3.88 µM]. In the case of `NCc1cc(=O)[nH]o1`, the Potency entry (in assay [2]; in assay [1]; with Papain (Carica papaya)) was “inactive” in each case. With `COC[C@H]1OC(=O)c2coc3c2[C@@]1(C)C1=C(C3=O)[C@@H]2CC[C@H](O)[C@@]2(C)C[C@@H]1OC(C)=O`, in assay [1], the Potency result is “inactive”. Consider `NC1CCc2cc(O)c(O)cc2C1` (centres undefined), for which the Potency entry (in assay [2]; with Papain (Carica papaya)) was “inactive” each time. With `COC1=CC(C)=C[C@@H](C)[C@@H](O)[C@@H](C)CC(C)=CC=C[C@H](OC)[C@H]([C@@H](C)[C@@H](O)[C@H](C)[C@@]2(O)C[C@@H](O)[C@H](C)[C@@H](C(C)C)O2)OC1=O`, the Potency entry in assay [1] was “inactive”. Take `COc1ccc2c(c1)[C@]13CCCCC1C(C2)N(C)CC3` (some centres undefined): the Potency in assay [1] is 473 nM (active). `CC(O)=C(C#N)C(=O)Nc1cc(Br)ccc1Br`: in assay [1], the Potency entry is “inactive”.

On to `C[C@H]([C@H](O)CCC(C)(C)O)[C@H]1CC[C@@]2(O)C3=CC(=O)[C@@H]4C[C@@H](O)[C@@H](O)C[C@]4(C)[C@@H]3CC[C@]12C`, for which the Potency entry in assay [1] was “inactive”. Take `CC[C@H]1C=CC=CC[C@@H](C)[C@H](O)[C@@](C)(O)C(=O)[C@@H](C)[C@H](O)[C@@H](C)C(=O)[C@@H](C)[C@H](O)[C@@H](C)C=CC(=O)O[C@@H]2[C@@H](C)[C@H](CC1)O[C@]1(CC[C@H](C)[C@H](C[C@@H](C)O)O1)[C@H]2C`: the Potency result in assay [1] was “inactive”. As to `CCCN1CCO[C@@H]2c3cc(O)ccc3OC[C@@H]21`, the Potency result in assay [1] is “inactive”.

Take `C[C@]12Cc3cn[nH]c3C[C@@H]1CC[C@@H]1[C@H]2CC[C@@]2(C)[C@H]1CC[C@]2(C)O`: in assay [1], the Potency entry is “inactive”.
